# Reference: PubChem BioAssay AID2101 (National Center for Advancing Translational Sciences (NCATS), 2009)
# About 300 (0.091%) of roughly 330,000 compounds were called active. About 4% were inconclusive and are not listed. The list comes from a sample in which actives are over-represented; it also holds similar structures and randomly drawn compounds. Values without a mark were called inactive. The call rests on the fitted dose curve; in most records, active means well fitted inhibition curve with a large enough effect; inconclusive means small, poorly fitted or top-dose-only effect, or effect the other way, or another doubt; inactive means no such curve, though single readings can be large or run the other way.
# Target: Lysosomal acid glucosylceramidase (Homo sapiens) (UniProt P04062)
# Assay: qHTS Assay for Inhibitors and Activators of N370S glucocerebrosidase as a Potential Chaperone Treatment of Gaucher Disease;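 on activity change, negative = inhibition: 0% = full enzyme activity and -100% = no enzyme basal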
# Settings: N370S GC spleen homogenate, 4MU-glucoside fluorescence; series mostly up to 59.4 µM; activity change, negative = inhibition: at the top concentration
# Description: NIH Chemical Genomics Center [NCGC]
# NIH Molecular Libraries Probe Production Centers Network [MLPCN]
# Assay Submitter (PI): Wei Zheng
# Glucocerebrosidase (GC) catalyzes the hydrolysis of beta-glucocerebroside to glucose and ceramide in lysosomes. Mutations in the glucocerebrosidase gene result in Gaucher disease, an autosomal recessive lysosomal storage disorder. Many of the mutations encountered in patients with Gaucher disease are missense alterations that may cause misfolding, decreased stability and/or mistrafficking of this lysosomal protein. […] These inhibitors include iminosugar analogs and three non-iminosugar inhibitors identified from a previous HTS of 62,000 compounds with the wild type recombinant enzyme. However, the enhancement of enzyme activity by the chaperone action of an enzyme inhibitor must be balanced against the direct inhibition of the enzyme. An enzyme activator could also function as a chaperone by binding to the enzyme and helping to correct its misfolding and mistrafficking. While activators for GC have not yet been identified, they may have better therapeutic potential than inhibitors. Therefore the discovery and development of chemical activators may provide a new strategy for the chaperone therapy.
# We have optimized a new assay using N370S mutant GC derived from the spleen of a Gaucher patient. […] In addition, the MLPCN compound library has expanded, which increases the chance of finding new and better probes.
# NCGC Assay Protocol Summary:
# This is a fluorogenic enzyme assay with 4-methylumbelliferyl-beta-D-glucopyranoside as the substrate and N370S glucocerebrosidase from human spleen homogenate as the enzyme preparation. Upon the hydrolysis of this fluorogenic substrate, the resulting product, […] which can be detected by a standard fluorescence plate reader. Data were normalized to the controls for basal activity (without enzyme) and 100% activity (with enzyme). The AC50 values were determined from concentration-response data modeled with the standard Hill equation.
# Assay buffer: 50 mM citric acid (titrated with potassium phosphate to pH 5.0), 100 mM potassium chloride, 10 mM sodium chloride, 1 mM magnesium chloride, 0.01% Tween-20.
# 1536-well assay protocol:
# (1) Add 2 ul/well of spleen homogenate (27 ug final)
# (2) Add 23 nL compounds in DMSO solution. The final titration was 0.5 nM to 58 uM.
# (3) Add 2 ul of substrate (1 mM final)
# (4) Incubate at 37C for 40 min.
# (5) Add 2 ul stop solution (1M NaOH and 1M Glycine mixture, pH 10)
# (6) Detect the assay plate in a ViewLux plate reader (PerkinElmer) with Ex=365 nm and Em=440nm.
# Keywords: Glucocerebrosidase, beta-glucosidase, Gaucher Disease, pharmacological chaperone, chaperone therapy, high throughput screening, glucocerebrosidase inhibitor, MLSMR, MLSCN, NIH Roadmap, qHTS and NCGC
# Potency means the concentration at half of the fitted maximal effect.
Compound,"activity change, negative = inhibition",Potency
Nc1nc2c(ncn2[C@@H]2O[C@H](COP(=O)(O)OP(=O)(O)OP(=O)(O)O)[C@@H](O)C2O)c(=O)[nH]1 (stereo partly drawn),9.3%,–
COc1ccc(Cl)cc1NC(=O)CN(C)CC(=O)Nc1ccc2c(c1)OCO2,-0.107%,–
Cc1occc1-c1nnc(SCC(=O)NC2(C#N)CCCC2)n1C,-17.2%,–
CC1CC[C@@]23CCC4(C)[C@@]5(C)CCC6C(C)(C)C(O)CC[C@@]6(C)C5C=C[C@@]4(OC2=O)C3C1C (stereo partly drawn),17%,–
Cc1nc2cc(-c3ccc(F)cc3)nn2c(N2CCOCC2)c1C,3.61%,–
CC(O)[C@@H](N)C(=O)O (stereo partly drawn),0.968%,–
CC(=O)OCCC(C)C,0.964%,–
COC(=O)C(C(=O)OC)[C@@H]1CCCC(=O)C1,8.05% [at 12.8 µM],–
Oc1ccc(-c2c(-c3ccccc3)nn3c(C(F)(F)F)cc(C(F)(F)F)nc23)cc1,inactive,–
CCc1c2c(nc3ccc(O)cc13)-c1cc3c(c(=O)n1C2)COC(=O)[C@]3(O)CC,-6.54%,–
O=C(c1cnccn1)N1CCC2(CCN(Cc3cc(C(F)(F)F)cc(C(F)(F)F)c3)CC2)CC1,-12.7%,–
Cc1ccc(NC(=O)CCC(=O)N2CCC(c3ccccc3)=N2)cc1S(=O)(=O)N1CCCCC1,2.1%,–
O=S(=O)(Nc1ccc2nc(N3CCOCC3)sc2c1)c1ccccc1,-0.448%,–
COc1cccc(-c2cc(=O)c3cc(NC(=O)c4ccc(C)cc4)ccc3[nH]2)c1,3.29% [at 89.1 µM],–
CC/C=C/C/C=C/C/C=C/CCCCCCCC(=O)OCC,-5.39%,–
O=C(CN1CCCSc2ccccc21)N1CCN(S(=O)(=O)c2ccccc2)CC1,2.06%,–
CC(=O)Nc1ccc(S(=O)(=O)N2CCN(S(=O)(=O)c3cccs3)CC2)cc1,-3.11%,–
C[C@H]1CC[C@H](C(=O)O)N[C@@H]1c1ccc(C#Cc2ccccc2)cc1,5.48% [at 12.8 µM],–
CCN(CC)/[N+]([O-])=N/Oc1cc(O/[N+]([O-])=N/N2CCCC2CO)c([N+](=O)[O-])cc1[N+](=O)[O-] (stereo not drawn),-2.99%,–
O=C1C2C(c3ccccc3)CC=CC2C(c2ccoc2)N1Cc1ccccc1 (stereo not drawn),1.22%,–
Cc1cc(C)c(C#N)c(SCC(=O)N(CC(C)C)C2CCS(=O)(=O)C2)n1 (stereo not drawn),-3.33%,–
c1ccc(Oc2ccccc2)cc1,22.7%,–

Compound,"activity change, negative = inhibition",Potency
COc1ccc(-c2nc3c(c4c2C[C@H](c2ccccc2)OC4)CN(S(=O)(=O)c2c(C)noc2C)CC3)c(C)c1,-9.78% [at 12.8 µM],–
O=C(COc1ccccc1O)NC1CCCC1,-4.6%,–
CC(C)C(NC(=O)c1c(F)cccc1F)C(=O)NCc1ccncc1 (stereo not drawn),-1.03%,–
O=C(Nc1cccc(C(=O)NC2CC2)c1)c1ccc(F)c(S(=O)(=O)N2CCOCC2)c1,-12%,–
Cc1ccccc1Nc1nc(N)nc(COC(=O)CCC(=O)c2ccc(F)cc2)n1,-4.41%,–
C/C=C(\C)C(=O)OC1C(OC(=O)C2(C)OC2C)c2cc3ccc(=O)oc3cc2OC1(C)C (stereo not drawn),3.71%,–
O=C(NCCc1ccc(F)cc1)c1ccc(S(=O)(=O)N2CCCCC2)cc1,1.39%,–
C[C@]12CC[C@@H]3C(=CCc4cc(O)ccc43)[C@@H]1CCC2=O,5.36% [at 21.6 µM],–
CCCCC/C=C\C/C=C\C/C=C\CCCCC(=O)NCC(=O)O,-1.79%,–
CN1CCc2nc(-c3ccccc3)c(-c3ccccc3)cc2C1,-2.21% [at 12.8 µM],–
COc1ccc(-c2nc3c(c4c2C[C@H](c2ccccc2)OC4)CN(C(=O)C2CC2)CC3)c(C)c1,-14.3% [at 12.8 µM],–
CC1(C)OC(C(O)(c2ccccc2)c2ccccc2)C(C(O)(c2ccccc2)c2ccccc2)O1 (stereo not drawn),-1.37% [at 12.8 µM],–
Cc1cc(C(C)(C)C)n2nc(C)c(-c3ccccc3)c2n1,-12.5%,–
CN(CC(=O)Nc1cccc(F)c1)C(=O)CC1CCCC1,4.61%,–
COC(=O)CCc1ccccc1S(=O)(=O)N(CCC(=O)OC)Cc1ccccc1,4.9%,–
COc1ccc(CNC(=O)COC(=O)c2c(C)nn(-c3ccccc3)c2C)cc1OC,-7.39%,–
CCCCCCN(C(=O)CCCCCN1C(=O)NC(c2ccc(C(F)(F)F)cc2)C(C(=O)OCc2ccccc2)=C1C)C(C(=O)NCCCC)c1ccc(OCC(=O)OC)c(C(=O)OC)c1 (stereo not drawn),5.32%,–
C=CCOC(=O)C(C(C)=O)C(NC(=O)OC)c1ccccc1 (stereo not drawn),-15.4% [at 12.8 µM],–
CCOC(OCC)OCC,-6.68%,–
Cc1cccc(N2CCN(S(=O)(=O)c3ccc4[nH]c(=O)c(=O)[nH]c4c3)CC2C)c1 (stereo not drawn),–,12.6 µM (active)
FC(F)(F)c1ccccc1-c1cc(NCc2ccccc2)ncn1,-15.5%,–
